Each structure is given as a SMILES string. Values without a mark were called inactive. A call without a number means that no potency is given here. Active and inactive are the calls of the source. Calls come from the whole dose curve; as a rule, active = well fitted curve in the direction sought with a large enough effect in the repeat runs; inconclusive = weak or mixed curves; inactive = flat fitted curve, though single readings scatter.

This assay in a line: qHTS assay to test for compound auto fluorescence at 590 nm (red) in HEK293 cells (AID 720679). Particulars: red autofluorescence 540/590 nm; series mostly up to 91.3 µM. From the text:
National Center for Advancing Translational Sciences [NCATS]
NIH Chemical Genomics Center [NCGC]
U.S. Environmental Protection Agency [EPA]
National Institutes of Environmental Health Sciences [NIEHS]
National Toxicology Program [NTP]
U.S. Food and Drug Administration [FDA]
Compound auto fluorescence often interferes with screening of the compound library against various biological targets and signaling pathways. Some of these compounds may have fluorophoric properties. Such properties may interfere with the assay outputs resulting in false positives and/or negatives. To decrease such complications and ensure the compound activities are relevant in terms of biological response, the Tox21 10K compound library was screened for auto fluorescence.
From the fluorophores used as reporter signals in our screening assays, the auto fluorescence equivalencies of compounds against three fluorophores have been evaluated: Triamterene, Fluorescein and Rose Bengal sodium for blue, green and red fluorescence, respectively. The fluorescence intensities were measured using Excitation/Emission wavelengths at 405/460nm, 485/535nm and 540/590nm for blue, green and red labels, respectively. This assay includes the red fluorescence data.
Tox21 Assay Protocol Summary:
2,000 HEK293 cells in 5 uL of culture medium containing 10% dialyzed FBS per well were dispensed into black wall/clear bottom 1536-well plates using a Multidrop Combi Dispenser (Thermo Scientific). The assay plates were incubated for 4-5 hr at 37C to allow cell attachment to the well bottom, followed by the transfer of 23 nL compound or DMSO vehicle by a pintool work station (Kalypsys, San Diego, CA). After the assay plates were incubated overnight at 37C and 5% CO2, fluorescence intensities in the assay plates were measured by an Envision (PerkinElmer, Shelton, CT) plate reader using three labels for measuring blue, green and red fluorescence at […] 460, 535 and 590nm respectively.
On to `Cc1oc(-c2ccccc2)nc1CCOc1cccc2c1ccn2CCC(=O)O`, for which the Potency result was “inactive”. The same measure, in the same setting: then `OCCN1CCN(CCCN2c3ccccc3C=Cc3ccccc32)CC1`, with “inactive”.

As for `COc1cc2nc(N(C)CCCNC(=O)C3CCCO3)nc(N)c2cc1OC` (stereo not given), the fluorescence, % of fluorescent control was -0.585% [at 18.6 µM]. The same measure, in the same setting: then `Brc1c2ccccc2c(Br)c2ccccc12`, with -0.0447% [at 3.72 µM].

On to `COc1ccc(C(=O)N2CCN(CC(=O)N3CCOCC3)CC2)cc1`, for which the Potency result is “inactive”.

In the case of `CC(=O)c1ccc2c(c1)N(CCCN1CCC(CCO)CC1)c1ccccc1S2`, the fluorescence, % of fluorescent control was -0.278% [at 18.6 µM]. Regarding `CCN(CC)CCNc1ccc(CNC=O)c2sc3ccc(OC)cc3c(=O)c12`, the Potency result was “inactive”. `O=C(Cl)c1cc(C(=O)Cl)cc(C(=O)Cl)c1`: the Potency result was “inactive”. With `CN(C)CCN(Cc1ccccc1)c1ccccn1`, the Potency result is “inactive”. Same read-out and setting: then `O=C(OCCCCCCOC(=O)c1ccccc1)c1ccccc1`, with “inactive”; and `Brc1c2ccccc2cc2ccccc12`, with “inactive”; and `Nc1cccc([N+](=O)[O-])c1`, with “inactive”.

As for `C[C@H](CCC(=O)O)[C@H]1CC[C@H]2[C@@H]3CC[C@@H]4C[C@H](O)CC[C@]4(C)[C@H]3C[C@H](O)[C@]12C`, the Potency entry is “inactive”. The same measure, in the same setting: then `COc1ccc(-c2nc3ccc(C4=NNC(=O)CC4C)cc3[nH]2)cc1` (stereo not given), with “inactive”. In the case of `O=C1c2ccccc2S(=O)(=O)N1CCCCN1CCN(c2ncccn2)CC1`, the Potency result was “inactive”. The same measure, in the same setting: then `Nc1ncn([C@H]2C[C@H](O)[C@@H](CO)O2)c(=O)n1`, with “inactive”. Take `CC(=O)c1ccc2c(c1)N(CCCN(C)C)c1ccccc1S2`: the fluorescence, % of fluorescent control was 0.0215% [at 18.6 µM]. Turning to `CC(C)(CO)[N+](=O)[O-]`, the Potency result is “inactive”. Regarding `COc1cc2c(cc1OC)C(C(C(=O)N(CCc1ccc(OC)c(OC)c1OC)CCc1ccc(OC)c(OC)c1OC)c1ccccc1)=NCC2` (stereo not given), the Potency entry was “inactive”. `C=CCOC(=O)CCC1CCCCC1`: the Potency result is “inactive”. Regarding `CC1=CC[C@H](C(C)C)C=C1`, the Potency result is “inactive”. The same measure, in the same setting: then `O=C(O)C1(C(=O)Nc2ccc(Cl)cc2Cl)CC1`, with “inactive”; and `CC(C)(COC(=O)c1ccccc1)COC(=O)c1ccccc1`, with “inactive”; and `CCCCCCCCCCCCN1CCCCCC1=O`, with “inactive”. The same measure, in the same setting: then `CCCCC`, with “inactive”; and `N=c1ccn2c(n1)O[C@H]1[C@H](O)[C@@H](CO)O[C@H]12`, with “inactive”; and `Nc1cccc(S(=O)(=O)c2cccc(N)c2)c1`, with “inactive”. Still for that read-out and setting: then `CC(=O)NO`, with “inactive”; and `O=C1[C@H]2CCCC[C@H]2C(=O)N1CCCCN1CCN(c2nsc3ccccc23)CC1`, with “inactive”; and `CCN(CC)CCNC(=O)c1cc(Br)c(N)cc1OC`, with “inactive”. For the compound `C/C=C/C(=O)CC`, the fluorescence, % of fluorescent control is -0.535% [at 18.6 µM].

For the compound `CCC(C)c1cc(C(C)(C)C)c(O)c(C(C)(C)C)c1` (stereo not given), the Potency result is “inactive”. With `CN1CCN(C(c2ccccc2)c2ccccc2)CC1`, the fluorescence, % of fluorescent control was -0.0303% [at 18.6 µM].

As to `CN(C)C(=O)NC1(c2ccccc2)CCN(CC[C@@]2(c3ccc(F)c(F)c3)CN(C(=O)c3ccccc3)CCO2)CC1`, the Potency entry was “inactive”. The same measure, in the same setting: then `C=C1[C@H]2CC[C@@H]3[C@H]2C(C)(C)CCC[C@]13C`, with “inactive”; and `COC(=O)C1=C(C)NC(COC(N)=O)=C(C(=O)OC(C)C)C1c1cccc(Cl)c1Cl` (stereo not given), with “inactive”; and `CC(=O)[O][Al]`, with “inactive”. With `CC(C)OC(=O)C(C)N(C(=O)c1ccccc1)c1ccc(F)c(Cl)c1` (stereo not given), the Potency result is “inactive”. Turning to `CC(C)(C)OCC1CO1` (stereo not given), the Potency result was “inactive”. Still for that read-out and setting: then `CC(=O)OC[C@H]1O[C@@H](n2ncc(=O)[nH]c2=O)[C@H](OC(C)=O)[C@@H]1OC(C)=O`, with “inactive”.
